Source: PubChem BioAssay
“And” between values parts separate entries of the source, which are not always exact repeats. Equal entries are not always repeated. Some compounds were tested as several samples or in several runs, with calls that do not always agree. The source made the active and inactive calls. Rule as the data show it: active = fold change permeability below about 0.7 or above about 1.3; inactive = in between. Positions of bridges follow the written chain, without caps; N, C: chain ends. Non-standard residues stand in square brackets, D forms with d. Residues, ends and D or L forms follow the SMILES beside them. hArg = N=C(N)NCCCC[CH](N)C(=O)O; Mpa = O=C(O)CCS

Assay: modulators of brain endothelial barrier permeability, primary screen, cell-based, FITC-avidin fluorescence, HTS (AID 1963498); also: test concentration not given here
Details: actives lie on both sides

**Q.** Which fold change permeability does the source give for `FC(F)(F)c1ccccc1-n1ccnc1` here?
**A.** 1.2 (inactive)

**Q.** For `CN(C)CCC=C1c2ccccc2C=Cc2ccccc21`, which fold change permeability is on record?
**A.** 1.1 (inactive)

**Q.** Which fold change permeability does the source give for `O=C1c2ccccc2C(=O)c2c(NCCc3ccc(O)cc3)ccc(NCCc3ccc(O)cc3)c21` here?
**A.** 1.1 (inactive)

**Q.** Which fold change permeability does the source give for `O=S(=O)(c1cccc2c(I)cccc12)N1CCCNCC1` here?
**A.** 0.9 (inactive)

**Q.** Which fold change permeability does the source give for `CC(C)NCC(O)COc1ccc(CCOCC2CC2)cc1` (stereo unspecified) here?
**A.** 1.2 (inactive)

**Q.** Which fold change permeability does the source give for `O=C1NC(=O)C(c2ccccc2)(c2ccccc2)N1` here?
**A.** 1.3 (active) and 1.1 (inactive)

**Q.** With `CN(C)CCC=C1c2ccccc2CCc2ccccc21` as the molecule, how does the fold change permeability read?
**A.** 1.1 (inactive)

**Q.** For `CCCN1C[C@H](CSC)C[C@@H]2c3cccc4[nH]cc(c34)C[C@H]21`, which fold change permeability is on record?
**A.** 1.1 (inactive)

**Q.** With `Cc1nc(N=Nc2ccc(S(=O)(=O)O)cc2S(=O)(=O)O)c(COP(=O)(O)O)c(C=O)c1O` as the molecule, how does the fold change permeability read?
**A.** 0.9 (inactive)

**Q.** With `O=C(O)c1cccc(-c2ccc(-c3cn(C(=O)N4CCCCC4Cc4ccccc4)nn3)cc2)c1` (stereo unspecified) as the molecule, how does the fold change permeability read?
**A.** 1 (inactive)

**Q.** Which fold change permeability does the source give for `O=C(O)CNC(=O)C(CS)Cc1ccccc1` (stereo unspecified) here?
**A.** 0.6 (active)

**Q.** Which fold change permeability does the source give for `NC(=O)C1CSSCCC(=O)NC(CCCCN=C(N)N)C(=O)NCC(=O)NC(CC(=O)O)C(=O)NC(Cc2c[nH]c3ccccc23)C(=O)N2CCCC2C(=O)N1` (stereo unspecified) ([Mpa][hArg]GDWPC-NH2; disulfide 1-7; configuration not given here) here?
**A.** 0.9 (inactive)

**Q.** With `CC(C)(C)NCC(O)c1ccc(O)c(CO)c1` (stereo unspecified) as the molecule, how does the fold change permeability read?
**A.** 0.9 (inactive)

**Q.** With `O=C(O)CN(CCOCCOCCN(CC(=O)O)CC(=O)O)CC(=O)O` as the molecule, how does the fold change permeability read?
**A.** 0.8 (inactive)

**Q.** With `CN(C)C(=O)Oc1cccc([N+](C)(C)C)c1` as the molecule, how does the fold change permeability read?
**A.** 0.8 (inactive)

**Q.** For `CCC(=O)Nc1cccc(Oc2nc(Nc3ccc(N4CCN(C)CC4)cc3OC)ncc2Cl)c1`, which fold change permeability is on record?
**A.** 1.2 (inactive)

**Q.** Which fold change permeability does the source give for `NC1(C(=O)O)CCCCC1` here?
**A.** 1 (inactive)

**Q.** With `C[C@]12CCC(=O)C=C1CC[C@@H]1[C@@H]2CC[C@@]2(C)[C@H]1CC[C@]2(O)C(=O)CO` as the molecule, how does the fold change permeability read?
**A.** 1.1 (inactive)

**Q.** With `NOCC(=O)O` as the molecule, how does the fold change permeability read?
**A.** 0.9 (inactive)

**Q.** For `C[C@]12C=CC(=O)C=C1CC[C@H]1[C@@H]3C[C@@H](O)[C@](O)(C(=O)CO)[C@@]3(C)C[C@H](O)[C@@]12F`, which fold change permeability is on record?
**A.** 1.4 (active)

**Q.** With `CCOC(=O)c1ccc(C#Cc2ccc3c(c2)C(C)(C)CCS3)nc1` as the molecule, how does the fold change permeability read?
**A.** 2.1 (active)
